# High-throughput results as filed in PubChem BioAssay.
# NPC1 promoter act: activates the NPC1 promoter; Potency, µM (titrated, usually from 9.22 µM), for inactives: top-dose activation, actives largely listed as activators; hit rate 2.4% among 320,000; Huh7 NPC1 promoter luciferase reporter, 24 h; AID 485313; also: % of control where 0% means no effect; nearly all actives have a fitted effect of over 60% in size
#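 NPC1 promoter–luciferase Huh7 cells; 24 h compound; luminescence.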
# SMN2 splice up: enhancers of SMN2 splice variant expression; HEK293 SMN2-luciferase splicing reporter, luminescence, 30-36 h; AID 1458; Potency, µM (doses to about 46.1 µM), for the others: top-dose activity change, positive = activation, actives largely listed as activators; hit rate 2.8% among 210,000; also: % of control where 0% means no effect; nearly all actives have a fitted effect of over 55% in size
#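 HEK293 cells carry an SMN2 minigene-luciferase reporter in which exon 7 inclusion puts luciferase in frame. Cells were seeded at 2000 cells/well, attached for 10-12 hours, then exposed to compounds for 30-36 hours at 37C before ONE-Glo luminescence.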
# FLuc modulator: inhibits or activates purified firefly luciferase, miR-21 counter-screen; P08659; purified FLuc, Km substrates, luminescence inhibition; Potency, µM (top dose mostly 57.5 µM), inactives show at the top dose activity change, negative = inhibition, actives largely listed as inhibitors; hit rate 6.9% among 360,000;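 also: plate controls were vehicle for no effect and reference inhibitor for full effect; nearly all actives have a fitted effect of over 55% in size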
# Target sequence (P08659 whole entry, looked up): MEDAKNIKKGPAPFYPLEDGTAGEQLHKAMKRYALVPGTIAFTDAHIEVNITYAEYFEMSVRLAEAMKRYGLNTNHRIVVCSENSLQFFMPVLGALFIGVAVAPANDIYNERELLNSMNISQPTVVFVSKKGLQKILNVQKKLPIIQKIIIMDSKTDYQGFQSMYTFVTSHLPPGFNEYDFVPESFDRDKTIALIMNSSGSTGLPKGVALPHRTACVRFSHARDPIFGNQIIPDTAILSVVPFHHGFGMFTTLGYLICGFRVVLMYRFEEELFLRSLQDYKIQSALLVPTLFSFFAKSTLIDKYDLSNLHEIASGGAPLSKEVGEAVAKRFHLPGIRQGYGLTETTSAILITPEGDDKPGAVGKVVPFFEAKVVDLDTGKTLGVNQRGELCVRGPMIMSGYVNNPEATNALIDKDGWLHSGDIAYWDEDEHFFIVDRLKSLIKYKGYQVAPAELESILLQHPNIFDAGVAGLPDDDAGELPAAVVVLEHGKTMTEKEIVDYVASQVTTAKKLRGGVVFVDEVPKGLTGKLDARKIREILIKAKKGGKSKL
#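 Purified P. pyralis luciferase, 10 nM final, with Km-level 10 uM D-luciferin and 10 uM ATP in 50 mM Tris acetate pH 7.5, 10 mM Mg acetate, 0.01% Tween-20, 0.05% BSA; 6-point qHTS titration about 60 µM downward; luminescence read.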
# Rab9 prom act: Rab9 promoter activation. Huh7 Rab9 promoter-luciferase reporter, luminescence, 24 h. Potency, µM (doses to about 9.22 µM), inactives show at the top dose activation, negative = inhibition, usual class: activators. hit rate 2.8% among 320,000; also: % of control where 0% means no effect; nearly all actives have a fitted effect of over 60% in size
#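 Rab9 promoter-driven luciferase in stably transfected Huh7 cells; 1500 cells/well rested 2 h, exposed to compound in DMSO for 24 h at 37 °C, 5% CO2. Luminescence read 10 min after adding luciferase reagent at ambient temperature.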
# ELG1 genotox: inducers of genotoxicity in HEK293T ELG1-luciferase cells; HEK293T ELG1-luciferase reporter, luminescence, 16 h; Potency, µM (highest dose often 46 µM), for the others: top-dose activity change, positive = activation, usual class: activators; hit rate 1.3% among 330,000; AID 504466; also: % of control where 0% means no effect; nearly all actives have a fitted effect of over 60% in size
#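 Reporter readout depends on ELG1 protein level, which increases with genetic stress. After 16 hr compound exposure at 37 °C, luciferase activity was quantified using ONE-Glo.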
# Luc counter: blocks Kinase-Glo luciferase, a counter-screen artifact; Kinase-Glo luciferase, ATP luminescence, 8 min; Potency, µM (highest dose often 38.3 µM), for inactives: top-dose activity change, negative = inhibition, actives largely listed as inhibitors; hit rate 0.28% among 200,000; AID 1379; also: % is scaled to controls: 0 for no effect and ±100 for the full control effect; nearly all actives have a fitted effect of over 60% in size
#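 Kinase-Glo luciferase light output from ATP and luciferin was measured with 10 uM ATP, within the enzyme's linear range. Buffer: 50 mM imidazole pH 7.2, 50 mM KCl, 7 mM MgCl2, 0.01% Tween 20, 0.05% BSA; luminescence read after 8 min at ambient temperature.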
# * = called active by the depositor; ? = inconclusive; · = no result shown; ! = repeats disagree; [ ] = remark or other dose. Most compounds without a hit are left out; they make up all but 7.3% or so of the library. Calls follow the shape of the dose curve; as a rule, active = well fitted curve in the direction sought with a large enough effect; inconclusive = small, poorly fitted or top-dose-only effect, or another doubt; inactive = no such curve, though single readings can be large; an effect the other way counts as inactive or inconclusive. Potency is read from the fitted curve at half-maximal effect.
SMILES,NPC1 promoter act,SMN2 splice up,FLuc modulator,Rab9 prom act,ELG1 genotox,Luc counter
CCOC(=O)CSc1nc2ccsc2c(=O)[nH]1,1%,·,-11%,2%,2%,5%
O=C(C[n+]1ccc(C(=O)NCc2ccccc2)cc1)c1ccc(OC(F)F)cc1,-3%,·,-2%,-1%,3%,·
O=C(CCC1CCCC1)N1CCN(C(=O)c2cccnc2)CC1,5%,4%,0%,1%,0%,-2%
O=C(OCC(=O)N1CCc2ccccc21)c1ccccc1F,3%,·,4.8µM*,4%,12%,·
O=C(Nc1cccc(S(=O)(=O)N2CCOCC2)c1)c1cc2ccccc2o1,1%,·,17µM*,1%,-8%,·
CCCCC(=O)Nc1cc(-c2cn3cccnc3n2)ccc1C,·,·,-5%,·,·,·
C=CCNC(=O)N1CCc2nc(-c3ccccc3)c3c(c2C1)CO[C@@H](C)C3,·,47%[9.22 µM],·,·,·,-5%[7.66 µM]
COc1ccc2oc(C(=O)Nc3nnc(C)s3)c(C)c2c1,?,·,0.6µM*,0.71µM*,3.3µM*,·
Cc1ccc(C(=O)CCS(=O)(=O)c2ccc(F)cc2)cc1,-4%,·,0.76µM*,5%,10%,·
CCCCOc1ccc(C(=O)NCc2nnnn2-c2ccc(C)c(C)c2)cc1,·,·,-16%,·,·,·
CCOC(=O)C1(Cc2cccc(OC)c2)CCCN(C(=O)CNC(C)=O)C1 (configuration not stated),?,·,15µM*,3.2µM*,?,·
O=C(Nc1nc(-c2nc3ccccc3s2)cs1)c1ccc(S(=O)(=O)N2CCOCC2)cc1,3.2µM*,·,?,4.5µM*,-13%,·
CN(C)c1ccc(/C=c2\sc3n(c2=O)CCCN=3)cc1,0.4µM*,1.6µM*,0.24µM*,0.32µM*,?,?
Cc1cc([N+](=O)[O-])ccc1NC(=O)c1ccco1,-4%,·,0%,1%,3%,-1%
COc1ccc(-c2cc3nc4ccccc4n3c(N)c2C#N)cc1,1.8µM*,·,?,2µM*,14%,·
Cc1ccc(C(=O)Nc2ccc3c(c2)OCO3)o1,2.8µM*,11µM*,11µM*,28%[1.84 µM],15µM*,?
COc1ccc(CNC(=O)C2COc3ccccc3O2)cc1 (configuration not stated),?,13µM*,?,?,14%,4%
CCC(=O)Nc1ccc(NC(=O)c2ccc3c(c2)OCO3)cc1,-2%,-1%,-19%,-6%,14%,10%
COC(=O)c1sccc1NC(=O)/C=C/c1ccc(Cl)cc1Cl,?,11µM*,?,?,?,-29%
CSc1ccccc1NC(=O)Nc1cccc(Cl)c1Cl,0%,12%,2%,1%,2%,16%
Cc1cc(NC(=O)C(C)C)n(-c2nc3ccccc3s2)n1,21%,-6%,?,?,7%,-8%
Clc1ccc(Oc2cnc3ccccc3n2)cc1,20%,0%,?,8%,-6%,-1%
Cc1ccccc1C(=O)NNC(=O)c1ccc(F)cc1,2%,3%,-15%,20%,13%,-9%
O=[N+]([O-])c1ccccc1N/N=C\c1ccccc1Cl,?,7.9µM*,0.67µM*,2.8µM*,?,?
CN(C)C(=O)c1ccc(-c2cc(C(F)(F)F)nn2C)s1,3.5µM*,·,15µM*,?,?,·
SMILES,NPC1 promoter act,SMN2 splice up,FLuc modulator,Rab9 prom act,ELG1 genotox,Luc counter
COc1ccc(CSc2nnnn2-c2ccccc2)cc1,-2%,-4%,-1%,-4%,2%,-3%
O=C1CCCC/C1=C\Nc1ccc(O)cc1,11%,?,?,15%,?,-12%
COc1ccc(CNC(=O)c2ccc(CSc3nc4ccncc4n3Cc3ccccc3F)cc2)cc1,·,-9%,-15%,·,·,·
CCOC(=O)c1ccc(NC(=O)C2CCCO2)cc1 (configuration not stated),?,43%,?,6.3µM*,27%,2%
COc1ccc(C(=O)O/N=C(\N)c2ccc(Cl)cc2)cc1,3.2µM*,·,2.4µM*,?,?,·
COc1ccc(C(=O)c2ccccc2O)c(O)c1,-1%,2%,1%,2%,5%,-4%
N=c1sc2ccccc2n1CCS (tested in a mixture with another compound),·,-4%[9.22 µM],·,·,·,-5%[7.66 µM]
COCc1cc(C)nc(N/N=C/c2ccc(-c3ccc(C(=O)O)c(Cl)c3)o2)c1C#N,-1%,1%,-1%,1%,-1%,-2%
[N-]=[N+]=NC[C@@H]1O[C@@H](n2cnc3c(N)ncnc32)[C@@H]2O[C@@H]21,·,-4%[9.22 µM],·,·,·,-2%[7.66 µM]
CC(=O)Nc1ccc(C(=O)Nc2ccc3c(c2)OCCO3)cc1,-2%,·,15µM*,5%,?,·
C/C(NC(=O)c1cccs1)=C1\C(=O)C[C@@H]2[C@H]1C2(C)C,?,·,15µM*,?,?,·
CCOc1ccc(CCNC(=O)Cn2ncn3nc(-c4ccc(OC)cc4)cc3c2=O)cc1,14%,·,-5%,19%,?,·
CC[C@@H]1Cn2c(c3nc(-c4cc(Cl)cc(Cl)c4Cl)nc-3n(C)c2=O)N1,·,·,·,·,·,-2%[39.9 µM]
CC1CCC(NC(=O)CCNC(=O)c2ccc(Br)cc2)CC1 (configuration not stated),4.5µM*,·,?,2.5µM*,?,·
CC(=O)N[C@H](C(=O)O)C(C)(C)SN=O,5%[46.1 µM],0%,·,-2%[46.1 µM],·,-2%
Cc1cccc(NC(=O)CS(=O)(=O)c2nc(-c3ccccc3)cn2-c2cccc(Cl)c2)c1C,·,28%,4%,·,·,·
Cc1noc(-c2ccc(Cl)cc2)c1C(=O)O/N=C(\N)c1ccc(C(C)(C)C)cc1,-38%,·,-5%,-3%,-14%,·
COc1ccc(-c2nnc3c4ccccc4c(C)nn23)cc1,?,?,15µM*,?,?,8%
Cc1nn(-c2ccccc2)c(Cl)c1/C=N/NC(=O)c1ccc(CNc2ccccc2)o1,15%,?,2.1µM*,5%,1%,2%
COc1cccc(C(=O)Cn2c(=N)n(C)c3ccccc32)c1,0.56µM*,1.3µM*,1.2µM*,?,0.37µM*,3%
COC(=O)C(C(=O)OC)C1c2ccccc2C=C(C)N1C(=O)OC (configuration not stated),·,4%[9.22 µM],·,·,·,-2%[7.66 µM]
NS(=O)(=O)c1cc(C(=O)Nc2ccc3c(c2)CCC3)ccc1Cl,3.5µM*,·,17µM*,4µM*,10µM*,·
COc1cc2cc(C(=O)N/N=C/c3ccccc3Cl)[nH]c2cc1OC,-4%,·,17µM*,-3%,-5%,·
Oc1ccc(COC2CCN(Cc3ccccc3)C2)c2cccnc12 (configuration not stated),-30%,·,0%,-23%,·,·
